# Measurements: the supplement of paper PMC6555819
# Key:
# Test in all cases: PBM binding z-score (relative to random genomic background probes); higher = stronger binding; sequences stand for … in GC…GCGATTGACAGCGTAGAATGAAGG
# [1] = tested on: RARb homodimer (NR concentration 270 nM)
# How it was run: (§1)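 The probes on custom Agilent 4×180K protein-binding microarrays were double-stranded, with 34-nt variable regions bearing direct-repeat seeds, single-nucleotide variants, half-site ablations and random human genomic background sequences. Incubation lasted 1 h with ligand-free nuclear receptor dimers in PBS pH 7.4, 2% milk, 0.02% Triton X-100, 1 mM DTT, 0.2 mg/mL BSA and 0.4 mg/ml salmon testes DNA. Antibodies against each partner (one per run) detected bound dimers, and fluorescence scans were regression-normalized. Binding z-scores take the random background probes as reference.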
# [2] = tested on: RARg:RXRa (NR concentration 270 nM, RXRa partner concentration 90 nM)
# How it was run: as §1
# [3] = tested on: RARg homodimer (NR concentration 270 nM)
# How it was run: as §1
# [4] = tested on: RXRa DBDmut IVT, anti-RXR (DBD mutation: RXRa K156A/R161A, NR concentration 90 nM)
# How it was run: as §1
# [5] = tested on: RXRa homodimer (NR concentration 180 nM)
# How it was run: as §1
# [6] = tested on: THRa:RXRa (NR concentration 90 nM, RXRa partner concentration 90 nM)
# How it was run: as §1
# [7] = tested on: THRa homodimer (NR concentration 90 nM)
# How it was run: as §1
# [8] = tested on: VDR homodimer (NR concentration 270 nM)
# How it was run: as §1
Sequence,PBM binding z-score [1],PBM binding z-score [2],PBM binding z-score [3],PBM binding z-score [4],PBM binding z-score [5],PBM binding z-score [6],PBM binding z-score [7],PBM binding z-score [8]
GCTGCTAGGTCAGGTTGGTCAGCCAACGGGTACG,2.66,2.78,3.65,0.121,0.819,1.61,0.269,0.768
TCATATAGGTAAATGGTGAAAGTCGGTGTGGTAA,0.19,0.0436,-0.12,1.83,0.476,0.0433,0.202,0.415
TTACCAAGGTTAGCTGAGGTCGTTGATCCAACTC,2.06,1.68,1.41,0.854,1.84,5.01,2.13,2.87
TATGCTAGGTCAGTTGGTCAGCTAACGAGCTGCC,2.5,2.62,3.34,-0.0461,1.06,1.3,0.034,-0.256
ATCTCTAGGTAAAGTTCAGTGCAAGATCGATAGA,2.68,2.49,2.87,1.39,1.4,1.5,0.256,2.47
ATTATTAGTTGAGACGAGGGCAACCGATAGGTTG,1.64,1.02,1.18,0.511,0.708,2.79,0.878,1.63
TATCCTAGGTCATTCAGGGGCCAGTATAGAAAGC,3.68,6.44,4.99,2.55,3.59,3.76,1.57,2.01
CTACCAAGGTGAACACGGTCGTTGATTACTATTC,1.24,0.852,0.843,0.773,0.777,2.07,0.961,0.015
CCTTACGGGTCAAGGTTACAGCACGGGTGGTACG,3.8,5.07,4.96,0.498,5.42,3.38,1.09,1.19
ATCGGAAGGTCGACGAGGTGAGTATACACCGTTT,1.95,2.32,2.65,0.311,2.37,3.04,0.579,0.813
TCTTGTAGACCAAGCAGGTTAAGAAAGCCTGAGT,0.377,0.0625,-0.186,0.787,0.346,0.395,-0.407,0.173
CCTAGTTAGTCAAGGTCACACACGCTATAGGTAC,4.28,4.36,4.31,2.45,4.3,4.27,4.29,3.3
TCAAGTTGGTCAAAGGTCACACACTCGAAATGCG,5.19,7.2,6.47,2.15,8.37,4.16,1.86,2.4
ACTATCAGTTGACTTAGGGCAACCGATACGACGC,0.986,0.641,1.1,0.226,0.399,1.46,0.315,0.169
CGTCCAAGGTCATAGGAGGCCAGTGAAGACAGAT,4.11,5.88,5.84,3.97,5.41,4.9,2.32,3.03
CTCGAAAGGTCGGTTGAGGGGAGTATACGGATAA,1.86,2.44,2.58,0.704,2.14,4,-0.23,0.528
ACTATTAATTGACTTAGGGCAACCGATACGACGC,1,0.766,0.814,0.828,0.409,0.884,1.15,1.24

Sequence,PBM binding z-score [1],PBM binding z-score [2],PBM binding z-score [3],PBM binding z-score [4],PBM binding z-score [5],PBM binding z-score [6],PBM binding z-score [7],PBM binding z-score [8]
CGTCCAAGGTCAAGGTCAGTGACAGAGACTCGAA,5.06,6.76,7.62,3.72,6.77,4.35,3.7,3.35
CTCGAAAGGTGGGTTGAGGTGAGTATACGGATAA,1.3,0.297,0.548,-0.0446,0.396,4.18,1.75,0.756
CCTCGGAGGACAGAATGTCAGAGCTGTCCGCTTT,-0.0927,-0.321,0.175,-0.282,-0.66,-0.251,-0.615,-0.654
TCTTGGAGATCAATAGAGGTTAAGAAAGTGCGCT,1.39,0.878,0.376,0.544,1.5,3.19,-0.339,0.159
CTTCCAAGGTCAAAGGTCAGTGAAGAGATGACGG,5.53,8.63,8.01,3.91,10.4,5.02,3.03,3.67
CCTTACGGGTCACAGACAGGTTATAGCATTTGGA,3.16,5.97,4.84,1.77,5.47,3.03,0.316,0.727
CAAACTAGGTCACCGGAAGGGCAAAGTCCGCATG,4.57,6.48,5.56,1.21,3.68,3.42,1.7,1.33
CGAACTAGGTCATCCAGGACAGTTAATACATTGA,3,3.93,4.66,2.41,2.99,3.54,2.15,2.37
TCATATAGGTAAAAGGTGAAAGTTGGTGTGGTAA,2.19,2.24,0.981,1.89,3.27,1.9,0.96,0.577
TTACCAAGGTGAGCTGAGGTCTTTGATCCAACTC,0.568,0.335,0.384,-0.584,0.322,4.17,0.8,-0.646
AGAACGAGGGCAATCAGTTGATAGCACGGGTGGC,1.08,1.25,1.74,1.89,0.909,1.04,0.0484,1.61
TAGCCTAGGTCATTCAGAGGCCAGTATAGAAAGC,3.33,5.8,4.01,1.57,2.87,3.14,0.653,1.14
TCGAGTAGATTAGGGGCATTCAGAATGGCGTCGA,0.0337,-0.202,-0.446,0.574,0.16,0.515,-0.591,0.687
GCTATTAGTTGAACGGGCAACCGAATGATTCTCG,-0.0848,-0.133,0.229,0.557,-0.15,-0.33,-0.617,-0.439
GCTCGGAGGAGAAGGTCAGAGCTTTGTCCGTAGA,2.4,2.15,2.28,-0.281,2.08,1.15,-0.793,-0.592
CAGCCTAGGTCAGGGCAAGTATAGGAGGAACGTT,2.89,3.37,4.42,0.0937,2.07,2.2,0.481,-0.0774
AGTTAAAGTTCAGGACGAGGTAACGTAAAGCACG,3.04,4.5,4.39,3.27,2.72,3.85,1.96,2.43
